Inconclusive results are not listed. Where a call stands in place of a potency, no number is given. The source made the active and inactive calls. The call rests on the fitted dose curve; in most records, active means well fitted curve in the direction sought with a large enough effect; inconclusive means small, poorly fitted or top-dose-only effect, or another doubt; inactive means no such curve, though single readings can be large; an effect the other way counts as inactive or inconclusive.
Tests used:
[1] = molecular target: Glutathione peroxidase 1 (Homo sapiens) (UniProt P07203); assay: Primary qHTS Assay for Inhibitors of Recombinant Selenoprotein Glutathione Peroxidase 1 (GPX1) (AID 1845191); further: nearly all actives have a fitted effect of over 65% in size
Sequence of Glutathione peroxidase 1 (Homo sapiens) (P07203 whole entry, looked up): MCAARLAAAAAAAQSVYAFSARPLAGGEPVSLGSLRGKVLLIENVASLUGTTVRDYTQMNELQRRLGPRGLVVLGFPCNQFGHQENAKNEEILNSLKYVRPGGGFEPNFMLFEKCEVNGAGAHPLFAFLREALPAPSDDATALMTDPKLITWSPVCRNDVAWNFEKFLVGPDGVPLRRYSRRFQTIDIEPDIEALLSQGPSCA
Summary of the method: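 GPX1 10 nM, GR 100 nM, GSH 1 mM, NADPH 0.5 mM, CHP 0.5 mM (final). 30-min cpd preincubation, RT. Ex340/Em450 read t=0, t=15 min.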

[2] = molecular target: Luciferin 4-monooxygenase (Photinus pyralis) (UniProt P08659); assay: Primary firefly luciferase (FLuc) qHTS assay for identification of artifact compounds. (AID 1845220); conditions: outcome: dose series up to 54.1 µM unless noted; further: nearly all actives have a fitted effect of over 60% in size
Summary of the method: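 qHTS, 15 min compound preincubation with substrate (10 uM luciferin, 10 uM ATP) at RT, then 10 nM FLuc; 5 min; luminescence; % inhibition vs no-enzyme/DMSO controls, 4-parameter Hill fit.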

[3] = Primary fluorescence-based thiol-reactive (MSTI) qHTS assay for identification of artifact compounds. (AID 1845221);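 further: series mostly up to about 54 µM; thiol-reactive compounds lower the probe fluorescence signal; nearly all actives have a fitted effect of over 65% in size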
Summary of the method: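 Probe: MSTI 4 uM, PBS pH 7.4, 2% DMSO. Incubation 1 h, RT, light-protected. Readout fluorescence 525/598 nm.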

[4] = system: Nanoluciferase (engineered Oplophorus gracilirostris luciferase); assay: Primary Nanoluciferase (NLuc) qHTS assay for identification of artifact compounds. (AID 1845222); further: series mostly up to about 54 µM
Summary of the method: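 Luminescence read-out of secreted NLuc in S16 cell conditioned medium (1:55); compounds tested with 15 min RT preincubation, then Nano-Glo substrate 1:100, 5 min. % inhibition vs no-enzyme and DMSO controls, 4-parameter Hill fit.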

[5] = Primary redox qHTS assay for identification of artifact compounds. (AID 1845223)
Summary of the method: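 Redox-cycling detection via DTT (250 uM final) oxidation coupled to Amplex Red (25 uM)/HRP (250 mU/mL) in HBSS. 15 min preincubation plus 30 min after DTT, room temperature. Ex/Em 525/598 nm; 4-parameter Hill fit against DMSO and 10 uM DA3003.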

[6] = Quantitative High-Throughput drug screen in 47 multiple myeloma cell lines against the NCATS MIPE library collection: Delta47_JCRB cell viability assay (AID 1918925; further: nearly all actives have a fitted effect of over 45% in size; further: potency means the concentration at half of the fitted maximal effect)
Summary of the method: (§1)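 Approved and investigational drugs from MIPE 4.0 were added by pin tool to 500 cells per well. After 48 hours at 37C, ATP-based CellTiter-Glo luminescence indicated remaining viability.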

[7] = Quantitative High-Throughput drug screen in 47 multiple myeloma cell lines against the NCATS MIPE library collection: AMO1_DSMZ cell viability assay (AID 1918927; further: nearly all actives have a fitted effect of over 30% in size; further: potency means the concentration at half of the fitted maximal effect)
Summary of the method: as §1

[8] = Quantitative High-Throughput drug screen in 47 multiple myeloma cell lines against the NCATS MIPE library collection: ARD_JJKsccE7 cell viability assay (AID 1918929; further: potency means the concentration at half of the fitted maximal effect)
Summary of the method: as §1

[9] = Quantitative High-Throughput drug screen in 47 multiple myeloma cell lines against the NCATS MIPE library collection: FR4_PLB cell viability assay (AID 1918924; further: nearly all actives have a fitted effect of over 35% in size; further: potency means the concentration at half of the fitted maximal effect)
Summary of the method: (§2)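 qHTS of the MIPE 4.0 collection: 500 myeloma cells/well, 48 h drug exposure at 37C in 5% CO2, then CellTiter-Glo for 5 min at room temperature before luminescence reading.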

[10] = Quantitative High-Throughput drug screen in 47 multiple myeloma cell lines against the NCATS MIPE library collection: EJM_DSMZ cell viability assay (AID 1918926; further: nearly all actives have a fitted effect of over 30% in size; further: potency means the concentration at half of the fitted maximal effect)
Summary of the method: as §1

[11] = Quantitative High-Throughput drug screen in 47 multiple myeloma cell lines against the NCATS MIPE library collection: ARP1_JJKsccF8 cell viability assay (AID 1918928; further: nearly all actives have a fitted effect of over 40% in size; further: potency means the concentration at half of the fitted maximal effect)
Summary of the method: (§3)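 CellTiter-Glo luminescence after 48 h exposure gives viability, scaled between DMSO-only (100%) and media-only (0%) controls. Library compounds are pinned onto 500 myeloma cells per well, incubated at 37C with 5% CO2.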

[12] = Quantitative High-Throughput drug screen in 47 multiple myeloma cell lines against the NCATS MIPE library collection: KHM11_PLB cell viability assay (AID 1918962); further: nearly all actives have a fitted effect of over 35% in size; further: potency means the concentration at half of the fitted maximal effect
Summary of the method: as §2

[13] = Quantitative High-Throughput drug screen in 47 multiple myeloma cell lines against the NCATS MIPE library collection: JIM3_ECACC cell viability assay (AID 1918963; further: nearly all actives have a fitted effect of over 35% in size; further: potency means the concentration at half of the fitted maximal effect)
Summary of the method: as §2

[14] = Quantitative High-Throughput drug screen in 47 multiple myeloma cell lines against the NCATS MIPE library collection: INA6_PLB cell viability assay (AID 1918965; further: nearly all actives have a fitted effect of over 55% in size; further: potency means the concentration at half of the fitted maximal effect)
Summary of the method: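 Luminescent ATP measurement with CellTiter-Glo gives viability, scaled between DMSO-only wells (100%) and media-only wells (0%). Cells, 500 per well, faced library compounds for 48 hours at 37C.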

[15] = Quantitative High-Throughput drug screen in 47 multiple myeloma cell lines against the NCATS MIPE library collection: JJN3_DSMZ cell viability assay (AID 1918966; further: nearly all actives have a fitted effect of over 50% in size; further: potency means the concentration at half of the fitted maximal effect)
Summary of the method: as §1

[16] = molecular target: Phospholipid hydroperoxide glutathione peroxidase GPX4 (Homo sapiens) (UniProt P36969); assay: Primary qHTS Assay for Inhibitors of Recombinant Selenoprotein Glutathione Peroxidase 4 (GPX4) (AID 1845192); further: nearly all actives have a fitted effect of over 65% in size
Sequence of Phospholipid hydroperoxide glutathione peroxidase GPX4 (Homo sapiens) (P36969 whole entry, looked up): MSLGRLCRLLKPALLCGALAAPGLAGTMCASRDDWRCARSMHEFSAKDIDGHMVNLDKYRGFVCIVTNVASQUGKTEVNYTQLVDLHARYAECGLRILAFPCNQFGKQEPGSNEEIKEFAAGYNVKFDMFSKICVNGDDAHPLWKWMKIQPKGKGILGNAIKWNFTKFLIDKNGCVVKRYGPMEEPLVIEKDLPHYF
Summary of the method: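 qHTS, GR-coupled: GPX4 200 nM + cpd 30 min RT → GSH 1 mM, NADPH 0.5 mM, GR 100 nM → CHP 0.5 mM start; fluor 340/450 at t0 and t15 min; no-enzyme wells as control.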

[17] = Quantitative High-Throughput drug screen in 47 multiple myeloma cell lines against the NCATS MIPE library collection: Karpas620_DSMZ cell viability assay (AID 1918959); further: nearly all actives have a fitted effect of over 30% in size; further: potency means the concentration at half of the fitted maximal effect
Summary of the method: as §2

[18] = Quantitative High-Throughput drug screen in 47 multiple myeloma cell lines against the NCATS MIPE library collection: KMM1_JCRB cell viability assay (AID 1918960); further: nearly all actives have a fitted effect of over 30% in size; further: potency means the concentration at half of the fitted maximal effect
Summary of the method: as §3

[19] = Quantitative High-Throughput drug screen in 47 multiple myeloma cell lines against the NCATS MIPE library collection: JIM1_ECACC cell viability assay (AID 1918964; further: potency means the concentration at half of the fitted maximal effect)
Summary of the method: as §1

Row | SMILES | Potency [1] | outcome [2] | Potency [3] | outcome [4] | outcome [5] | Potency [6] | Potency [7] | Potency [8] | Potency [9] | Potency [10] | Potency [11] | Potency [12] | Potency [13] | Potency [14] | Potency [15] | Potency [16] | Potency [17] | Potency [18] | Potency [19]
1 | O=C(N[C@@H](COc1ccc2[nH]c(=O)[nH]c2c1)c1ccccc1)c1cccn(Cc2ccc(F)c(F)c2)c1=O | inactive | inactive | inactive | inactive | inactive | 20.9 µM (active) | 18.7 µM (active) | 18.7 µM (active) | – | – | – | – | – | – | – | – | – | – | –
2 | CC(C)(C)c1cc(C=C(C#N)C#N)cc(Br)c1O | inactive | – | – | – | – | 16.6 µM (active) | 26.4 µM (active) | – | 26.4 µM (active) | 23.5 µM (active) | 26.4 µM (active) | 14.8 µM (active) | 16.6 µM (active) | 4.18 µM (active) | 23.5 µM (active) | – | – | – | –
3 | CC(=O)[O][Hg][c]1ccccc1 | – | – | – | – | – | – | – | – | – | – | – | – | – | – | – | inactive | – | – | –
4 | CC1(N2CCC(n3c([C@@H]4CCCNC4)nc4ccccc43)CC2)CCCCCCC1 | inactive | inactive | inactive | inactive | inactive | 13.2 µM (active) | 26.4 µM (active) | – | 23.5 µM (active) | inactive | – | 6.62 µM (active) | – | 14.8 µM (active) | – | – | 9.35 µM (active) | – | –
5 | O=[N+]([O-])c1ncc[nH]1 | – | – | – | – | – | inactive | inactive | – | inactive | inactive | inactive | – | inactive | – | inactive | – | inactive | – | –
6 | CC(=O)N(C)c1cccc(-c2ccnc3c(C(=O)c4cccs4)cnn23)c1 | inactive | inactive | inactive | inactive | inactive | – | – | 20.9 µM (active) | inactive | inactive | – | – | inactive | 14.8 µM (active) | – | – | – | – | –
7 | COc1cc2cc(c1Cl)N(C)C(=O)C[C@H](OC(=O)C(C)C)[C@]1(C)O[C@H]1[C@H](C)[C@@H]1C[C@@](O)(NC(=O)O1)[C@H](OC)C=CC=C(C)C2 | – | – | – | – | – | inactive | inactive | inactive | inactive | inactive | inactive | inactive | inactive | inactive | inactive | – | – | inactive | inactive
8 | NC1=NC(=O)N2CC12 (stereo not drawn) | inactive | – | – | – | – | 10.5 µM (active) | 13.2 µM (active) | 18.7 µM (active) | inactive | inactive | inactive | – | – | 18.7 µM (active) | – | – | 9.35 µM (active) | 11.8 µM (active) | 13.2 µM (active)
9 | Clc1ccccc1C(c1ccccc1)(c1ccccc1)n1cccn1 | inactive | – | – | – | – | inactive | – | inactive | inactive | – | – | inactive | inactive | inactive | – | – | inactive | – | inactive
10 | C[C@]12CC[C@@H]3[C@@H](CCC4=CC(=O)CC[C@@H]43)[C@@H]1CC[C@@H]2OC(=O)CCc1ccccc1 | inactive | – | – | – | – | – | inactive | – | inactive | – | – | – | inactive | – | – | – | inactive | – | –
11 | C1=C2CCCN[C@H]2[C@@H]2C[C@H]1[C@@H]1CCCCN1C2 | – | – | – | – | – | inactive | inactive | – | inactive | inactive | inactive | inactive | inactive | – | inactive | – | inactive | inactive | –
12 | CC[C@@H]1[C@@H](C)O[C@@](O)([C@@H](C)[C@H](O)[C@H](C)[C@H]2OC(=O)C=CC=C[C@@H](C)[C@@H]([C@@H](C)[C@@H](O)[C@H](C)[C@@]3(O)C[C@H](O[C@H]4C[C@H](O)[C@H](O)[C@H](C)O4)[C@H](CC)[C@@H](C)O3)OC(=O)C=CC=C[C@@H]2C)C[C@H]1O[C@H]1C[C@H](O)[C@H](O)[C@H](C)O1 | – | – | – | – | – | 0.743 µM (active) | 0.332 µM (active) | 0.372 µM (active) | 0.526 µM (active) | 0.833 µM (active) | 0.372 µM (active) | 1.05 µM (active) | 0.935 µM (active) | 1.05 µM (active) | 0.833 µM (active) | – | 0.372 µM (active) | 0.469 µM (active) | 0.264 µM (active)
13 | COCC1(CO)C(=O)C2CCN1CC2 (stereo not drawn) | inactive | – | – | – | – | – | – | 20.9 µM (active) | 16.6 µM (active) | 20.9 µM (active) | 1.48 µM (active) | 7.43 µM (active) | 18.7 µM (active) | 2.96 µM (active) | 0.59 µM (active) | – | 23.5 µM (active) | 20.9 µM (active) | 6.62 µM (active)
14 | C[C@@H]1CC[C@@]2(OC1)O[C@H]1C[C@H]3[C@@H]4CC=C5C[C@@H](O[C@@H]6O[C@H](CO)[C@@H](O[C@@H]7O[C@@H](C)[C@H](O)[C@@H](O)[C@@H]7O)[C@H](O)[C@@H]6O[C@@H]6O[C@@H](C)[C@H](O)[C@@H](O)[C@@H]6O)CC[C@]5(C)[C@@H]4CC[C@]3(C)[C@@H]1[C@H]2C | – | – | – | – | – | 5.9 µM (active) | 2.64 µM (active) | 2.35 µM (active) | 2.35 µM (active) | 2.64 µM (active) | 3.32 µM (active) | 2.96 µM (active) | 3.72 µM (active) | 5.26 µM (active) | 2.35 µM (active) | – | 2.96 µM (active) | – | 2.35 µM (active)
